# Laboratory results as given in PMC7862700, “An all-to-all approach to the identification of sequence-specific readers for epigenetic DNA modifications on cytosine”.
# What was measured:
# Experiment in all cases: DAPPL (digital affinity profiling via proximity ligation, sequencing); 10 mM Tris-HCl pH 7.5, 50 mM NaCl, 1 mM DTT, 4% glycerol, room temperature, 30 min; GST-TFs on glutathione beads, 16-mer random dsDNA library, 0.1% formaldehyde crosslink after washing; high values mean tight binding
# FLI1 = target: T1, FLI1 (Homo sapiens, UniProt Q01543 1-452); conditions: protein: recombinant; tags: N-terminal GST; dsDNA, one strand shown
# T1 sequence: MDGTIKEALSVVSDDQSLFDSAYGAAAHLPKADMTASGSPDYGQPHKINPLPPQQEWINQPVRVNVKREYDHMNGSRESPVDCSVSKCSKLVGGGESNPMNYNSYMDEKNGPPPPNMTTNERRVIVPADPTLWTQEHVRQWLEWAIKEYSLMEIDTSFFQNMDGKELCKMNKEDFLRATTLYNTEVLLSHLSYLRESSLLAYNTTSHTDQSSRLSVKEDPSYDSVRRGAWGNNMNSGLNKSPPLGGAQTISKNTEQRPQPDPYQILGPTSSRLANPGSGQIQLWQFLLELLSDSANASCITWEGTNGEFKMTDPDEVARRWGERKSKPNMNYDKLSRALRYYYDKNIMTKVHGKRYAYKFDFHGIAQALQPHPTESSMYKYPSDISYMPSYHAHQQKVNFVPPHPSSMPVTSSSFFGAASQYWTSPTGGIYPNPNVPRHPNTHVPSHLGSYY
# Procedure, shortened: (§1)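 After expression in yeast as GST fusions, human transcription factors were bound to glutathione beads, DNA-barcoded and mixed with a tag-only sample. The pools were incubated with 200 nmole of a 16-mer random double-stranded DNA library in Tris/NaCl/DTT/glycerol buffer (30 min, room temperature), washed and crosslinked with 0.1% formaldehyde. Proximity ligation with BsaI/T4 ligase ran for 1 h at 37 °C, before PCR amplification and sequencing on an Illumina NextSeq500. Binding signal is a hexamer's read frequency for a factor divided by its frequency for the tag-only sample.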
# ELK1 = target: T2, ELK1 (Homo sapiens, UniProt P19419 1-428); conditions: protein: recombinant; tags: N-terminal GST; dsDNA, one strand shown
# T2 sequence: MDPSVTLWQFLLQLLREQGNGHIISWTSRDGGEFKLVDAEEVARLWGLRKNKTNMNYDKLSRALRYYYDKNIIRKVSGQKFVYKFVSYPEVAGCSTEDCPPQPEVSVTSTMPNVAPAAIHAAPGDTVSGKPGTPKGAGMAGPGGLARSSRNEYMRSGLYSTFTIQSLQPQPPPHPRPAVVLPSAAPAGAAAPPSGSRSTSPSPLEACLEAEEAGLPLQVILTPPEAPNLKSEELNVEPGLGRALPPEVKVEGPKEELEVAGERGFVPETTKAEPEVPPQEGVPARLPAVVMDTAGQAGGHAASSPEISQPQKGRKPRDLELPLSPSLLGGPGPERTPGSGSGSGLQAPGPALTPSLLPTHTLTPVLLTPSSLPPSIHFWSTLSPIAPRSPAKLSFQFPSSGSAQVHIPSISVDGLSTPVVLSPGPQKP
# Procedure, shortened: as §1
# GABPA = target: T3, GABPA (Homo sapiens, UniProt Q06546 1-454); conditions: protein: recombinant; tags: N-terminal GST; dsDNA, one strand shown
# T3 sequence: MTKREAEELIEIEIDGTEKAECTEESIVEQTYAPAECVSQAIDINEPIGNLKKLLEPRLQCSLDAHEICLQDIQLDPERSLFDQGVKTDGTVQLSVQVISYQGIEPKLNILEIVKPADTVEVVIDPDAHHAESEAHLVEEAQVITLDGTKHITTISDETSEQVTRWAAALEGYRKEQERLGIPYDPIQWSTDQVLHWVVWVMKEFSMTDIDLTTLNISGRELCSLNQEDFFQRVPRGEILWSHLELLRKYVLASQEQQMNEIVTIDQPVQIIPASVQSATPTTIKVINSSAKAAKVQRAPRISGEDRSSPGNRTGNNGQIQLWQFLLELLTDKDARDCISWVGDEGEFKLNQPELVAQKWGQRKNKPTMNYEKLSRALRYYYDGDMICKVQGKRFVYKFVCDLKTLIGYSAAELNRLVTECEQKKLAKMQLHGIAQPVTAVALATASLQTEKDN
# Procedure, shortened: as §1
# ERG = target: T4, ERG (Homo sapiens, UniProt P11308 1-479); conditions: protein: recombinant; tags: N-terminal GST; dsDNA, one strand shown
# T4 sequence: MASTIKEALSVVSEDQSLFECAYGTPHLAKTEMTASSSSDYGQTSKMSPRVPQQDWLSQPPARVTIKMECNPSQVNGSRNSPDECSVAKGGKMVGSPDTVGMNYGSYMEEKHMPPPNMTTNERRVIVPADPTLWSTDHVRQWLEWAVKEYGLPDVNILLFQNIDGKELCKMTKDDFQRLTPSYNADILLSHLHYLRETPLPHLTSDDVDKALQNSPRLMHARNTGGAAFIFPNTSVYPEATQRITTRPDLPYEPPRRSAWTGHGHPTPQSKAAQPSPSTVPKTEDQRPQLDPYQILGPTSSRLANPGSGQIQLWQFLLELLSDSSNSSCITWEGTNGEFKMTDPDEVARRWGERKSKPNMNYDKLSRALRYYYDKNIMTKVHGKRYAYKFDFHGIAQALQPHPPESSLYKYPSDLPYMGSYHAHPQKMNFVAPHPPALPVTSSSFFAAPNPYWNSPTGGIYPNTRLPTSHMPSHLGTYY
# Procedure, shortened: as §1
# ELF1 = ELF1 (Homo sapiens, UniProt P32519 1-619); conditions: protein: recombinant; tags: N-terminal GST; dsDNA, one strand shown
# Sequence of ELF1 (P32519 whole entry): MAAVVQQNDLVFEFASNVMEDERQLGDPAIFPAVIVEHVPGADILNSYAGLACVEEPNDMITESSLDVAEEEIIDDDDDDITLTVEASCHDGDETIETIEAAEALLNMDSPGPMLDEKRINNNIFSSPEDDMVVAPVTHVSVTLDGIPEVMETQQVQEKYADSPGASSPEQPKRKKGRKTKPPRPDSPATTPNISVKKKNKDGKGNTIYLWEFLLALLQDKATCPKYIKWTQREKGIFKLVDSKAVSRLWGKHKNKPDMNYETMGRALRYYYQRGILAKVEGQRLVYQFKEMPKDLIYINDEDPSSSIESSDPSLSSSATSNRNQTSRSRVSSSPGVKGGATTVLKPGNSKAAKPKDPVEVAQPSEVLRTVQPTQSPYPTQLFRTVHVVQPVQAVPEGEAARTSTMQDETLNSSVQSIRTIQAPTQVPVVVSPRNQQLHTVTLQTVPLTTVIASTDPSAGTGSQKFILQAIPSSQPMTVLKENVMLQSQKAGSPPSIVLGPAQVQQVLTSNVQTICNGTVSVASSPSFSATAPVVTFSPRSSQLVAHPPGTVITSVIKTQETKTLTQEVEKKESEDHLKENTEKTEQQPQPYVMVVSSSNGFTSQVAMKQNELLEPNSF
# Procedure, shortened: as §1
# EHF = target: T5, EHF (Homo sapiens, UniProt Q9NZC4 1-300); conditions: protein: recombinant; tags: N-terminal GST; dsDNA, one strand shown
# T5 sequence: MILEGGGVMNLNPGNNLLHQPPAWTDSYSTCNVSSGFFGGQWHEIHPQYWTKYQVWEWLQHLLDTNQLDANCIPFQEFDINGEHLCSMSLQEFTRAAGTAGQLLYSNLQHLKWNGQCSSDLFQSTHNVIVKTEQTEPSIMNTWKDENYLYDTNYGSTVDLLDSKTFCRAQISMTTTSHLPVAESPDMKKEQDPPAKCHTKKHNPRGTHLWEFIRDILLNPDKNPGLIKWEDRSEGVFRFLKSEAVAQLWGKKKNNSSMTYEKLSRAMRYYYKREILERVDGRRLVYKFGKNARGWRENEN
# Procedure, shortened: as §1
# SPIB = SPIB (Homo sapiens, UniProt Q01892 1-262); conditions: protein: recombinant; tags: N-terminal GST; dsDNA, one strand shown
# Sequence of SPIB (Q01892 whole entry): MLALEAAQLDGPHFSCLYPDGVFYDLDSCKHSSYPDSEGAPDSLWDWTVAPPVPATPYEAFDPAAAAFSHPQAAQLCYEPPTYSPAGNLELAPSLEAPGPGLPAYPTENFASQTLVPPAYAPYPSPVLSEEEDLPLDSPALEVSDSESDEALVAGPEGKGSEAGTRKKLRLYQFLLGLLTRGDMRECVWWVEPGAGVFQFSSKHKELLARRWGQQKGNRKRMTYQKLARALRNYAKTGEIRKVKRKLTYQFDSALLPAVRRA
# Procedure, shortened: as §1
# ELK3 = target: T6, ELK3 (Homo sapiens, UniProt P41970 1-407); conditions: protein: recombinant; tags: N-terminal GST; dsDNA, one strand shown
# T6 sequence: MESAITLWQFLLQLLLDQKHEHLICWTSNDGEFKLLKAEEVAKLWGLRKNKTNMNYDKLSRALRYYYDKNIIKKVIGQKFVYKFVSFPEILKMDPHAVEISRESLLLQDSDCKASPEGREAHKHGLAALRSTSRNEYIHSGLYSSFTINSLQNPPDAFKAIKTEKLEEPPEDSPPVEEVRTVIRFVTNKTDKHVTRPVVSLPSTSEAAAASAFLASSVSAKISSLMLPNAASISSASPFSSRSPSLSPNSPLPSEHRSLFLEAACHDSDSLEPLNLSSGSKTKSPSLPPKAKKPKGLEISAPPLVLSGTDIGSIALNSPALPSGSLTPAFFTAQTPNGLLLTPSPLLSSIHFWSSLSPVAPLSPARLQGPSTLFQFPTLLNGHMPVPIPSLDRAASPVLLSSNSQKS
# Procedure, shortened: as §1
# FEV = target: T7, FEV (Homo sapiens, UniProt Q99581 1-238); conditions: protein: recombinant; tags: N-terminal GST; dsDNA, one strand shown
# T7 sequence: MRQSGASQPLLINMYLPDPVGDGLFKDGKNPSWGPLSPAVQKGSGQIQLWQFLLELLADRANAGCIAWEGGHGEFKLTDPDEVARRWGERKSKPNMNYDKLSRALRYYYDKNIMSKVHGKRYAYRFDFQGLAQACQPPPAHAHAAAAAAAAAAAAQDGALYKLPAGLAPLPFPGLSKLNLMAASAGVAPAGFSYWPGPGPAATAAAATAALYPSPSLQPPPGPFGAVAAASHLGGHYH
# Procedure, shortened: as §1
# ETV5 = ETV5 (Homo sapiens, UniProt P41161 1-510); conditions: protein: recombinant; tags: N-terminal GST; dsDNA, one strand shown
# Sequence of ETV5 (P41161 whole entry): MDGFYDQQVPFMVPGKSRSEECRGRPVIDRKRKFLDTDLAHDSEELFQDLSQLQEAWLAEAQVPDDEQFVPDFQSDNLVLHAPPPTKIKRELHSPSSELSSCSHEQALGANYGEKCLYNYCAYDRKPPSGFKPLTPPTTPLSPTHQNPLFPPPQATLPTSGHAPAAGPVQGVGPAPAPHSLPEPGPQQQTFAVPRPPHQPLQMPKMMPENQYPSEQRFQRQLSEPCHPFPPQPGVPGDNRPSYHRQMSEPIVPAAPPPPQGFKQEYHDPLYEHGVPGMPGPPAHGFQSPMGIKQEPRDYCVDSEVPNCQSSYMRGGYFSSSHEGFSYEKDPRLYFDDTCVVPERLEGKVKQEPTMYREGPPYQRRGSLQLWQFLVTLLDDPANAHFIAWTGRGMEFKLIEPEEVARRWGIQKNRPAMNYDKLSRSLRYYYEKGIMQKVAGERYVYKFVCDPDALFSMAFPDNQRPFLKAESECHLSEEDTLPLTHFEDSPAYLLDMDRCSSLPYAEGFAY
# Procedure, shortened: as §1
# HSF1 = HSF1 (Homo sapiens, UniProt Q00613 1-529); conditions: protein: recombinant; tags: N-terminal GST; chain copies: 3; dsDNA, one strand shown
# Sequence of HSF1 (Q00613 whole entry): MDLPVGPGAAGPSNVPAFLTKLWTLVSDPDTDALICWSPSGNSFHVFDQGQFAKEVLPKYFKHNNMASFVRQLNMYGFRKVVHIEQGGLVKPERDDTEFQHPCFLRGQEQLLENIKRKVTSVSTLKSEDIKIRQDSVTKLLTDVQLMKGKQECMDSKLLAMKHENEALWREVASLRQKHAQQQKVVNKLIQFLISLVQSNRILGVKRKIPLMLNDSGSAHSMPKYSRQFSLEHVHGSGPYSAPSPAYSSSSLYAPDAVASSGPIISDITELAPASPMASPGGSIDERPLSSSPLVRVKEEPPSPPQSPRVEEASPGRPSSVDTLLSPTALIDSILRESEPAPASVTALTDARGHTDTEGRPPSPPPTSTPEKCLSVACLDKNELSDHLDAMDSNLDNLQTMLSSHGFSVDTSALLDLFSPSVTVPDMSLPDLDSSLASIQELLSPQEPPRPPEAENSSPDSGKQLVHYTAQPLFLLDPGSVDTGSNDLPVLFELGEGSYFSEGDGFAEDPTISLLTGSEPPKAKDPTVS
# Procedure, shortened: as §1
# SPIC = target: T8, SPIC (Homo sapiens, UniProt Q8N5J4 1-248); conditions: protein: recombinant; tags: N-terminal GST; dsDNA, one strand shown
# T8 sequence: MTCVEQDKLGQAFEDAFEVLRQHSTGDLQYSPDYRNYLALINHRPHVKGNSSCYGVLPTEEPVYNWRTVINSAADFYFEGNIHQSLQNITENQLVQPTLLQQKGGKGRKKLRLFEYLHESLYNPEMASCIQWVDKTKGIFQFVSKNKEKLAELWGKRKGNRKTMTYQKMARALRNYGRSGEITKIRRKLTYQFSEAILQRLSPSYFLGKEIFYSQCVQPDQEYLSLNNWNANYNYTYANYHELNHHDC
# Procedure, shortened: as §1
# ELF4 = ELF4 (Homo sapiens, UniProt Q99607 1-663); conditions: protein: recombinant; tags: N-terminal GST; dsDNA, one strand shown
# Sequence of ELF4 (Q99607 whole entry): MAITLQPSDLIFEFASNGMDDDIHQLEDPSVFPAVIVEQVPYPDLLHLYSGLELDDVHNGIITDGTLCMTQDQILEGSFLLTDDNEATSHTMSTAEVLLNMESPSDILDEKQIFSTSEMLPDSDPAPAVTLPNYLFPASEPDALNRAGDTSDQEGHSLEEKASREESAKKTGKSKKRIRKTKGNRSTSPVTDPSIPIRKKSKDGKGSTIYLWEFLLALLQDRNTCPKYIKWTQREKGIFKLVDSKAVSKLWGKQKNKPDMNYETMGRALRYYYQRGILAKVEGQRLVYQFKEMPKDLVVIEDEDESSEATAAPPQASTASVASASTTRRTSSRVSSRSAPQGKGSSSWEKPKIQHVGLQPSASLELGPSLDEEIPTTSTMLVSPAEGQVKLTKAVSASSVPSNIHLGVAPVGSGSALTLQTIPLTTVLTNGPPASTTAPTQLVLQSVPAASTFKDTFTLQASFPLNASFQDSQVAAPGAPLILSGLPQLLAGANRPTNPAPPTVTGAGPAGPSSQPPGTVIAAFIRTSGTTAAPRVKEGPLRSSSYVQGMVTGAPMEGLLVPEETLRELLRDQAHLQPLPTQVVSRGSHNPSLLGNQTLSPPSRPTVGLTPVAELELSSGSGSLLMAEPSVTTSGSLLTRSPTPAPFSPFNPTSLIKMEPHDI
# Procedure, shortened: as §1
# ELK4 = target: T9, ELK4 (Homo sapiens, UniProt P28324-2 1-405); conditions: protein: recombinant; tags: N-terminal GST; dsDNA, one strand shown
# T9 sequence: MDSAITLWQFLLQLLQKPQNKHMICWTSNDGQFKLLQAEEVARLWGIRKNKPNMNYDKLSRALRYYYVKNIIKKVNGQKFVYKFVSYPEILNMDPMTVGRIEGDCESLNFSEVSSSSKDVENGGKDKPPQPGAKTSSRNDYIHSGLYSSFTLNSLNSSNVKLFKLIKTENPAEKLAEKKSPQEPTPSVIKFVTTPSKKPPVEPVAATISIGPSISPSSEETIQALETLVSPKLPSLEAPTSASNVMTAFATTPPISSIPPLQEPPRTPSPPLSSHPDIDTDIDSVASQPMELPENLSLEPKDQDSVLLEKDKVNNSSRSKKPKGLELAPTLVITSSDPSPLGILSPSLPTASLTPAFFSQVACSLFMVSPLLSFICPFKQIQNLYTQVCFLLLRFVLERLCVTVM
# Procedure, shortened: as §1
# ELF3 = target: T10, ELF3 (Homo sapiens, UniProt P78545 1-371); conditions: protein: recombinant; tags: N-terminal GST; dsDNA, one strand shown
# T10 sequence: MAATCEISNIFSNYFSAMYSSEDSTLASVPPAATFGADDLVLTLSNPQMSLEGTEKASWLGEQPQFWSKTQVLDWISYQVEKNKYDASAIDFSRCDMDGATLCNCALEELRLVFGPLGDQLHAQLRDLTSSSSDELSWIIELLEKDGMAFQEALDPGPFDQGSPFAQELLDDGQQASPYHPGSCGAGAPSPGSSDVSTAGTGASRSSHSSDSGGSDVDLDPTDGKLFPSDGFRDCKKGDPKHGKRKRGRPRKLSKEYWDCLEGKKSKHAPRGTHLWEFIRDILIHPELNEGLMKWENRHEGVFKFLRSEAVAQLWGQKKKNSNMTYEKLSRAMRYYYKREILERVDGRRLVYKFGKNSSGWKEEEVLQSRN
# Procedure, shortened: as §1
# CRX = CRX (Homo sapiens, UniProt O43186 1-299); conditions: protein: recombinant; tags: N-terminal GST; dsDNA, one strand shown
# Sequence of CRX (O43186 whole entry): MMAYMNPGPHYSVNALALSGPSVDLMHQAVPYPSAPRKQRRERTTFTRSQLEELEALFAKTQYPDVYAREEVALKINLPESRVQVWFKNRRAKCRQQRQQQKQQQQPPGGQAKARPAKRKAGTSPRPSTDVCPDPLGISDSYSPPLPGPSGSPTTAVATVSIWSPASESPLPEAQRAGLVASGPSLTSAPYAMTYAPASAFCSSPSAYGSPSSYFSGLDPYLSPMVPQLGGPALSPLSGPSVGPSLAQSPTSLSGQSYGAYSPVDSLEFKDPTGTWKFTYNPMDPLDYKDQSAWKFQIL
# Procedure, shortened: as §1
# ETV1 = ETV1 (Homo sapiens, UniProt P50549 1-477); conditions: protein: recombinant; tags: N-terminal GST; dsDNA, one strand shown
# Sequence of ETV1 (P50549 whole entry): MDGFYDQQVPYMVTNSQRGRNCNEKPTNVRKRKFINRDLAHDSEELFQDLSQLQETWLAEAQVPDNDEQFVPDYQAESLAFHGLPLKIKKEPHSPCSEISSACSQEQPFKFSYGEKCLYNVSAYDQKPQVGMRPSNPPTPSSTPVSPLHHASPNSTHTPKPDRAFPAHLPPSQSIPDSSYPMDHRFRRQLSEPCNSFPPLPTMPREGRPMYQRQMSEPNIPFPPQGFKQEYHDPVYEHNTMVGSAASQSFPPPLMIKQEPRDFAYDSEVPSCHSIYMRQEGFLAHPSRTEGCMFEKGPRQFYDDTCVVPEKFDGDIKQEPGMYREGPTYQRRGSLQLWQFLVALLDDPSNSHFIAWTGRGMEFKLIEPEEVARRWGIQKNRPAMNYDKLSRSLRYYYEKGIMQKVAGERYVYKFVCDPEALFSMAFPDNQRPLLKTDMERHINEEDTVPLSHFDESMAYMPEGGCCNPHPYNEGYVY
# Procedure, shortened: as §1
sequence,measurement,setting,value
TGCTTA,binding signal,FLI1,"1.04 fold enrichment (6-mer frequency, TF over GST control)"
same,binding signal,ELK1,"1.06 fold enrichment (6-mer frequency, TF over GST control)"
same,binding signal,GABPA,"1.21 fold enrichment (6-mer frequency, TF over GST control)"
same,binding signal,ERG,"1.15 fold enrichment (6-mer frequency, TF over GST control)"
same,binding signal,ELF1,"1.13 fold enrichment (6-mer frequency, TF over GST control)"
same,binding signal,EHF,"1.08 fold enrichment (6-mer frequency, TF over GST control)"
same,binding signal,SPIB,"1.06 fold enrichment (6-mer frequency, TF over GST control)"
same,binding signal,ELK3,"1 fold enrichment (6-mer frequency, TF over GST control)"
same,binding signal,FEV,"1.03 fold enrichment (6-mer frequency, TF over GST control)"
same,binding signal,ETV5,"1.09 fold enrichment (6-mer frequency, TF over GST control)"
same,binding signal,HSF1,"1.33 fold enrichment (6-mer frequency, TF over GST control)"
same,binding signal,SPIC,"1.32 fold enrichment (6-mer frequency, TF over GST control)"
same,binding signal,ELF4,"1.11 fold enrichment (6-mer frequency, TF over GST control)"
same,binding signal,ELK4,"1.04 fold enrichment (6-mer frequency, TF over GST control)"
same,binding signal,ELF3,"1.09 fold enrichment (6-mer frequency, TF over GST control)"
same,binding signal,CRX,"1.78 fold enrichment (6-mer frequency, TF over GST control)"
same,binding signal,ETV1,"1.11 fold enrichment (6-mer frequency, TF over GST control)"
